DENV2 CPE = inhibitors of DENV2 cytopathic effect, primary screen, cell-based, plate reader, single concentration; DENV2-infected cells, cytopathic effect rescue; CPE inhibition, % at 9.99 µM; 1.7% of 350,000 active; in the data active means CPE inhibition above about 20%, passing the limit was not always enough; tested in BHK-21 cells
RAD54 branch = inhibitors of human RAD54 branch migration, primary screen, biochemical, fluorescence, single point; inhibition, % at 10.4 µM; 0.14% of 360,000 active; RAD54 Holliday junction branch migration, FAM/BHQ fluorescence; DNA repair and recombination protein RAD54-like (Homo sapiens), Q92698; AID 602329, 2012;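 active means mean normalized replicate activity at least 40 and at least half of replicates scoring 40 or more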;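 further: inhibitors cause a drop in the FAM fluorescence signal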
Target sequence (Q92698 whole entry, looked up): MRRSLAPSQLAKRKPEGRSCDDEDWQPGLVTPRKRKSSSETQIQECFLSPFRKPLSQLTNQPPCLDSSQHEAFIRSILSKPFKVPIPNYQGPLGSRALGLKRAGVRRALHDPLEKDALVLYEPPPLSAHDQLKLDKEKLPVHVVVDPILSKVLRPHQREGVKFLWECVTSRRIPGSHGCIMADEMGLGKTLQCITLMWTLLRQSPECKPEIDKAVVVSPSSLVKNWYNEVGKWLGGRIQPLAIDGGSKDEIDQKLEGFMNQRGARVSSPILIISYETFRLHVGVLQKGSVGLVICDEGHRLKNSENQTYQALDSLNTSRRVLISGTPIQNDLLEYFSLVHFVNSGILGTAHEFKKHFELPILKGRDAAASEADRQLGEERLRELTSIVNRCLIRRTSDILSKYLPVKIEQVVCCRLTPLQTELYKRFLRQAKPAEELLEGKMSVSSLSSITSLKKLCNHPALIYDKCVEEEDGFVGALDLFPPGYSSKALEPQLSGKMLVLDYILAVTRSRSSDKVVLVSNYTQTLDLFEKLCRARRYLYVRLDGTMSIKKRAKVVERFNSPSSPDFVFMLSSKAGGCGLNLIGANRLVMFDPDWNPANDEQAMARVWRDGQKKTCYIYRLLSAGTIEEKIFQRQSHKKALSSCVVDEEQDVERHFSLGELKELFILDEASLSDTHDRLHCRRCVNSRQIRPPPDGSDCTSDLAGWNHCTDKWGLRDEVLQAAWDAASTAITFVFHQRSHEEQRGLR
GSIS activator = GLuc luminescence reporter in INS-1E cells, primary screen for activators of glucose-dependent secretion of insulin; activation, % at 16.6 µM; AID 743287, 2014; INS-1E GLuc reporter insulin secretion, 2-3 h; 0.61% of 370,000 active;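 active means lowest replicate activation of at least 40%, so every replicate reaches that level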
dFosB activator = activators of delta FosB homodimer, primary screen, biochemical, fluorescence polarization, TAMRA-CDK5 oligo, single point | purified delta FosB; percent of positive-control signal above neutral wells | 0.99% of 340,000 active | AID 493131, 2011 | activation, % at 25 µM | Protein FosB (Mus musculus), P13346;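 active means mean activation above about 17%, with every replicate also reaching it, limit read from the data, passing the limit was not always enough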
RAD52 inh = RAD52 DNA annealing inhibitors, primary screen, biochemical, FRET, single point, set 2 | inhibition, % at 18.7 µM | 0.46% of 360,000 active | recombinant RAD52 DNA annealing, FRET fluorescence;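 active means every replicate showing at least 50% inhibition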
MLL AF4-AF9 inh = inhibitors of AF4 peptide binding to AF9, primary screen, biochemical, AlphaScreen, biotin-AF4 peptide, FLAG-AF9, single point. inhibition, % at 10 µM. Protein AF-9 (Homo sapiens), P42568. 0.47% of 350,000 active;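 active means every replicate reaching a set inhibition limit, whatever the replicate mean, cut at about 25% in these data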
Numbers stand for hits. In the library only some 3.1% were active in any assay of this set; here they are far more common.

`CCCNC(=O)[C@H]1[C@H](CO)[C@H]2Cn3c(ccc(-c4cccnc4)c3=O)[C@H]2N1C(=O)c1ccccc1F` gave DENV2 CPE inactive, RAD54 branch inactive, GSIS activator inactive and RAD52 inh inactive.
Screening Cc1ccc(O)c(Nc2c3ccccc3nc3ccccc23)c1 returned DENV2 CPE inactive, RAD54 branch inactive, GSIS activator inactive, dFosB activator 35, RAD52 inh inactive and MLL AF4-AF9 inh inactive.
`O=C(c1ccncc1)N1CC2(C1)[C@H](c1ccccc1)[C@H](CO)N2CC1CCCC1` gave DENV2 CPE inactive, GSIS activator inactive, RAD52 inh inactive and MLL AF4-AF9 inh inactive.
CO[C@@H]1CN(C)C(=O)c2cc(NC(=O)C3CCCC3)ccc2OC[C@H](C)N(C)C[C@H]1C was read as DENV2 CPE inconclusive, RAD54 branch inactive, GSIS activator inactive, RAD52 inh inactive and MLL AF4-AF9 inh inactive.
Screening CCOC(=O)C1CCN(C(=S)NC2CC3C=CC2C3)CC1 (stereo unspecified) returned DENV2 CPE inactive, RAD54 branch inactive, GSIS activator inactive, dFosB activator inactive, RAD52 inh inactive and MLL AF4-AF9 inh 31.8.
O=C(CN1CCOCC1)N[C@H]1CC[C@@H](CCNC(=O)C2CCC2)O[C@@H]1CO was read as DENV2 CPE inactive, RAD54 branch inactive, GSIS activator inactive, RAD52 inh inactive and MLL AF4-AF9 inh inactive.
O=C(Nc1ccc2c(c1)[C@H]1C[C@H](CC(=O)N3CCc4ccccc4C3)O[C@H](CO)[C@H]1O2)C1CCC1 was read as DENV2 CPE inactive, RAD54 branch inactive, GSIS activator inactive, RAD52 inh inactive and MLL AF4-AF9 inh inactive.
For Cc1noc(C)c1S(=O)(=O)N(C)C[C@H]1Oc2ccc(NC(=O)C3CCCCC3)cc2CC(=O)N([C@H](C)CO)C[C@@H]1C the results were DENV2 CPE inconclusive, RAD54 branch inactive, GSIS activator inactive, RAD52 inh inactive and MLL AF4-AF9 inh inactive.
Screening CCCC(=O)Nc1cc(OC)c(NC(=S)Nc2cccc(C)c2)cc1OC returned DENV2 CPE 92, RAD54 branch inactive, GSIS activator inactive, RAD52 inh inactive and MLL AF4-AF9 inh inactive.
Screening C[C@H](CO)N1C[C@H](C)[C@@H](CN(C)C(=O)Nc2ccc3c(c2)OCO3)Oc2ccc(NC(=O)C3CC3)cc2CC1=O returned DENV2 CPE 54, RAD54 branch inactive, GSIS activator inactive, RAD52 inh inactive and MLL AF4-AF9 inh inactive.
Screening Cc1ccc(S(=O)(=O)NC2=C(N3CCN(c4ccccc4F)CC3)C(=O)c3ccccc3C2=O)cc1 returned DENV2 CPE inactive, RAD54 branch inactive, GSIS activator inactive, dFosB activator inactive, RAD52 inh inactive and MLL AF4-AF9 inh 35.
For CN(c1cc2c(c3c1ccn3C)C1CCC2C1)C1CCCCC1 (stereo unspecified) the results were DENV2 CPE inactive, RAD54 branch inactive, GSIS activator inactive, RAD52 inh inactive and MLL AF4-AF9 inh 39.
Screening COc1ccc(-c2nc(-c3cccnc3)no2)cc1OC returned DENV2 CPE inactive, RAD54 branch inactive, GSIS activator 58, dFosB activator inactive and RAD52 inh inactive.
Screening CC(C)c1c(O)c2c(n(-c3ccccc3)c1=O)CCCC2 returned GSIS activator 60.5 and dFosB activator inactive.
`CC(C)(OC(=O)c1ccc(C#N)cc1)c1cc2ccccc2c(=O)o1` gave DENV2 CPE 36.7, RAD54 branch inactive, GSIS activator inactive, dFosB activator inactive and RAD52 inh inactive.
For COc1cc2c(cc1OC)C(C)N(C(=O)Cn1ncc3c1-c1cc(C)ccc1OC3)CC2 (stereo unspecified) the results were DENV2 CPE 70.0, RAD54 branch inactive, GSIS activator inactive, dFosB activator inactive, RAD52 inh inactive and MLL AF4-AF9 inh inactive.
COc1ccc(C#Cc2ccc([C@H]3[C@H](CO)N4CCCCN(C)C[C@@H]34)cc2)cc1 was read as DENV2 CPE inactive, RAD54 branch inactive, GSIS activator inactive, RAD52 inh 63.3 and MLL AF4-AF9 inh inactive.
O=C(NCc1cccnc1)c1cccc(S(=O)(=O)NCc2ccccc2)c1 was read as DENV2 CPE inactive, GSIS activator 46.0, dFosB activator inactive, RAD52 inh inactive and MLL AF4-AF9 inh inactive.
COc1ccc(CCn2c(=N)c(C(=O)NC3CCCC3)cc3c(=O)n4ccccc4nc32)cc1 was read as DENV2 CPE inactive, RAD54 branch inactive, GSIS activator inactive, dFosB activator inactive, RAD52 inh inactive and MLL AF4-AF9 inh inactive.
For C[C@H](CO)N1C[C@H](C)[C@@H](CN(C)S(=O)(=O)c2ccccc2)OCCCC[C@H](C)Oc2ccc(NC(=O)CCCN(C)C)cc2C1=O the results were DENV2 CPE inactive, RAD54 branch inactive, GSIS activator inactive, RAD52 inh inactive and MLL AF4-AF9 inh inactive.
Screening Cc1ccc(S(=O)(=O)N(C)C[C@H]2Oc3ccc(NC(=O)Cc4ccccc4)cc3C(=O)N([C@H](C)CO)C[C@H]2C)cc1 returned DENV2 CPE inactive, RAD54 branch inactive, GSIS activator inactive, RAD52 inh inactive and MLL AF4-AF9 inh inactive.
For Cc1noc(C)c1NC(=O)N(C)C[C@@H]1Oc2c(NC(=O)Nc3ccc(C(F)(F)F)cc3)cccc2C(=O)N([C@@H](C)CO)C[C@@H]1C the results were DENV2 CPE 32, RAD54 branch inactive, RAD52 inh inactive and MLL AF4-AF9 inh inactive.
Screening Cc1noc(C)c1S(=O)(=O)N(C)C[C@@H]1Oc2ccc(NC(=O)CCCCCC(=O)Nc3ccccc3N)cc2CC(=O)N([C@@H](C)CO)C[C@@H]1C returned DENV2 CPE 29, GSIS activator inactive, RAD52 inh inactive and MLL AF4-AF9 inh inactive.
Screening CN1c2ccc(-c3ccc(C#N)cc3)cc2[C@@H]2[C@@H](CCN2C(=O)Nc2ccccc2F)[C@@H]1CO returned DENV2 CPE 41.9, RAD54 branch inactive, GSIS activator inactive, RAD52 inh inactive and MLL AF4-AF9 inh inactive.
Screening Cc1ccc(S(=O)(=O)N(C)C[C@H]2Oc3c(NC(=O)C4CCOCC4)cccc3C(=O)N([C@H](C)CO)C[C@@H]2C)cc1 returned DENV2 CPE inactive, RAD54 branch inactive, GSIS activator inactive, RAD52 inh inactive and MLL AF4-AF9 inh inactive.
